The inhibition is the change of the read-out against control, counted positive when it falls.

The nature of the test: inhibitors of T. brucei MetRS aminoacylation, late-stage follow-up, biochemical, radioactivity, round 1 (AID 743060). The note with it: purified enzyme, radiolabel aminoacylation, scintillation, 2 h; at 10 µM; stronger effect = higher value.
As to `O=C(CSC1CC(=O)N(c2cccc(Cl)c2)C1=O)Nc1ccc(Br)cc1` (centres undefined), the inhibition amounted to 79.9%. For the compound `CCc1ccc2[nH]c3nc(SCC(=O)NCc4cccc(OC)c4)nnc3c2c1`, the inhibition was 0.65%. With `CC(CC(=O)Nc1cccc(Br)c1)=NNC(=O)c1ccc(O)cc1O` the figure was 90.5%. Consider `Cc1cccc2[nH]c(C3CCCN(C(=O)c4cccc5cccnc45)C3)nc12` (centres undefined), for which the inhibition was -4.34%. Next, `O=C(NCc1nc2ccccc2[nH]1)C1=C[C@H](c2ccc3c(c2)OCO3)C[C@H](OCCCCO)O1`: 79.4%; `Brc1cnc2nc(SCc3nc4ccccc4[nH]3)[nH]c2c1`: 84.9%; `COc1ccc(NC(=O)C2CC(=O)n3c(nc4ccccc43)N2)cc1` (centres undefined): -13.4%. For the compound `O=C(NCCc1nc2ccccc2[nH]1)c1ccc(Cl)c(Cl)c1`, the inhibition was determined as 97.5%. As to `CCC(=O)c1cn(CC(=O)Nc2cccc(C(F)(F)F)c2)c2ccccc12`, the inhibition stood at 4.46%. With `Cc1ccc2[nH]c3nc(SCC(=O)Nc4ccc(C(F)(F)F)cc4)nnc3c2c1`, the inhibition was 15.1%.

For the compound `CN1CC(=O)N2C(c3cccc([N+](=O)[O-])c3)c3[nH]c4ccccc4c3C[C@H]2C1=O` (some centres undefined), the inhibition was determined as 96.7%.

For the compound `O=C(Cn1cc(C(=O)COc2ccccc2)c2ccccc21)Nc1cccc(C(F)(F)F)c1`, the inhibition is -11.8%. In the case of `O=C(CSc1nnc2c(n1)[nH]c1ccc(Br)cc12)NCc1ccccc1`, the inhibition is 59.7%.

`COc1ccc(CCN(C(=O)c2cccc(F)c2)C2CC(=O)N(c3ccc(Br)cc3)C2=O)cc1` (centres undefined): the inhibition was -7.62%. With `CC(C)(C)[C@@H]1C=C(C(=O)NCc2nc3ccccc3[nH]2)O[C@H](OCc2ccc(CO)cc2)C1` the figure was 84.8%; with `CC(=O)N(CCc1ccccc1)C1CC(=O)N(c2ccc(Cl)cc2)C1=O` (centres undefined), -17.1%; with `O=C(Cn1cc(C(=O)C(=O)N2CCCC2)c2ccccc21)Nc1ccccc1`, 9.2%. In the case of `COc1ccccc1NC(=O)CSc1nnc2c(n1)[nH]c1ccc(C)cc12`, the inhibition turned out to be 14.5%. In the case of `Cc1ccc(C(=O)NCCc2nc3ccccc3[nH]2)cc1C`, the inhibition was -3.55%. With `O=C1CC(N(CCc2ccccc2)C(=S)Nc2ccccc2)C(=O)N1c1ccc(Br)cc1` (centres undefined), the inhibition was 97.3%. As for `O=C(NCCc1nc2ccccc2[nH]1)c1ccc(Cl)c([N+](=O)[O-])c1`, the inhibition was 99.6%. As for `O=C(NCCc1nc2ccccc2[nH]1)c1ccc(Cl)cc1`, the inhibition is 74.2%. For `O=C(Cn1cc(C(=O)C2CC2)c2ccccc21)Nc1cccc(C(F)(F)F)c1`, the inhibition was 31.3%. For `COc1ccc(CNC(=O)CSc2nnc3c(n2)[nH]c2ccc(F)cc23)cc1`, the inhibition was found to be 89.6%.

For the compound `O=C(C(=O)N1CCOCC1)c1cn(CC(=O)N2CCCc3ccccc32)c2ccccc12`, the inhibition is -4.11%. Turning to `Cc1cccc(C(=O)NCCc2nc3ccccc3n2CCOc2ccccc2)c1`, the inhibition was 0.31%. Take `Cc1ccc(CNC(=O)CSc2nnc3c(n2)[nH]c2ccc(C)cc23)cc1`: the inhibition was found to be 71.3%.

As for `CCN(CC)C(=O)C(=O)c1cn(CC(=O)Nc2cccc(OC)c2)c2ccccc12`, the inhibition was 86.4%.

As for `COc1cccc(NC(=O)CSc2nnc3c(n2)[nH]c2ccc(C)cc23)c1`, the inhibition came out at 94.2%. Next, `Clc1ccc(OCCSCc2nc3ccccc3[nH]2)cc1`: 44.8%. As for `O=C(CC(=O)Nc1cccc(Cl)c1)NN=Cc1ccccc1`, the inhibition came out at 81.1%.

With `O=C(Cn1cc(C(=O)c2ccco2)c2ccccc21)Nc1cccc(C(F)(F)F)c1`, the inhibition is 89%. As to `CCN(CC)C(=O)C(=O)c1cn(CC(=O)Nc2cccc(C(F)(F)F)c2)c2ccccc12`, the inhibition was 99.5%.

Turning to `O=C(CC=NOCc1ccc([N+](=O)[O-])cc1)Nc1ccc(Br)cc1`, the inhibition amounted to 84.7%.
